Here are results for 20 compounds from the supplement of paper PMC6089552.

“And” between values parts separate entries of the source, which are not always exact repeats. Equal values may be shown once. Hit rate of the full screen: of about 3,200 compounds, about 300 (9.4%) showed activity. The sample as a whole holds a higher share of actives than the screen did.

This assay concerns A673/TR/shEF. Put plainly: cell viability (LOESS-normalised, relative to median of negative controls) (log2 ratio); higher = more viable cells (less compound effect), active = hit call of the paper (over 3 MAD below the median). As to conditions: treatment time: 72 h. In a few lines:
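Doxycycline, present or absent from 24 h before compounds, was used to induce EWS-FLI1 shRNA knockdown in A673/TR/shEF Ewing sarcoma cells at 1,500 per well in 384-well plates. Cells then received library compounds at two or more concentrations, or DMSO controls, for three days. Viability was measured by CellTiter-Glo luminescence on an Envision reader, and per-plate LOESS correction, division by the negative-control median and log2 transformation followed.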

Setting [1] is: 0.025 µM, library screen: screen1, EWS-FLI1 expression: high (no doxycycline).
The mark [2] stands for this setting: 0.025 µM, library screen: screen1, EWS-FLI1 expression: low (doxycycline-induced shRNA knockdown).
The mark [3] stands for this setting: 0.25 µM, library screen: screen1, EWS-FLI1 expression: high (no doxycycline).
Setting [4] is: 0.25 µM, library screen: screen1, EWS-FLI1 expression: low (doxycycline-induced shRNA knockdown).
[5] abbreviates: 2.5 µM, library screen: screen1, EWS-FLI1 expression: high (no doxycycline).
[6] abbreviates: 2.5 µM, library screen: screen1, EWS-FLI1 expression: low (doxycycline-induced shRNA knockdown).
[7] abbreviates: 25 µM, library screen: screen1, EWS-FLI1 expression: high (no doxycycline).
The mark [8] stands for this setting: 25 µM, library screen: screen1, EWS-FLI1 expression: low (doxycycline-induced shRNA knockdown).
[9] abbreviates: 0.25 µM, library screen: screen2, EWS-FLI1 expression: high (no doxycycline).
[10] abbreviates: 0.25 µM, library screen: screen2, EWS-FLI1 expression: low (doxycycline-induced shRNA knockdown).
Setting [11] is: 2.5 µM, library screen: screen2, EWS-FLI1 expression: high (no doxycycline).
[12] abbreviates: 2.5 µM, library screen: screen2, EWS-FLI1 expression: low (doxycycline-induced shRNA knockdown).

Regarding `O=S(=O)(c1cccc2cnccc12)N1CCCNCC1`, the “cell viability (log2)” value is, setting by setting: under setting [1], 0.279; under setting [2], -0.0219 (inactive); under setting [3], 0.333; under setting [4], -0.0194 (inactive); under setting [5], -0.187 (active); under setting [6], 0.0781 (inactive). The “cell viability (log2)” value by setting is: under setting [7], -0.284 (active); under setting [8], 0.0444 (inactive).

For the compound `CC1CNCCN1S(=O)(=O)c1cccc2cnccc12` (stereo unspecified), the “cell viability (log2)” value is, setting by setting: under setting [1], 0.354; under setting [2], 0.0557 (inactive); under setting [3], 0.301; under setting [4], 0.0236 (inactive); under setting [9], 0.145 (inactive) and 0.204 (inactive); under setting [10], 0.0425 (inactive) and 0.187 (inactive). For the same compound, the “cell viability (log2)” value is -0.0561 (inactive) under setting [5]; 0.0655 (inactive) under setting [6]; 0.0837 (inactive) and 0.258 (inactive) under setting [11]; 0.0573 (inactive) and 0.209 (inactive) under setting [12]; -0.155 (active) under setting [7]; 0.112 (inactive) under setting [8].

Take `c1cc(CN2CCCNCCNCCCNCC2)ccc1CN1CCCNCCNCCCNCC1`: the “cell viability (log2)” value (0.103 µM, library screen: screen3, EWS-FLI1 expression: high (no doxycycline)) was 0.00595 (inactive); the “cell viability (log2)” value (0.103 µM, library screen: screen3, EWS-FLI1 expression: low (doxycycline-induced shRNA knockdown)) was 0.0496 (inactive); the “cell viability (log2)” value (0.308 µM, library screen: screen3, EWS-FLI1 expression: high (no doxycycline)) is 0.0705 (inactive); the “cell viability (log2)” value (0.308 µM, library screen: screen3, EWS-FLI1 expression: low (doxycycline-induced shRNA knockdown)) is 0.00482 (inactive); the “cell viability (log2)” value (0.926 µM, library screen: screen3, EWS-FLI1 expression: high (no doxycycline)) is 0.086 (inactive); the “cell viability (log2)” value (0.926 µM, library screen: screen3, EWS-FLI1 expression: low (doxycycline-induced shRNA knockdown)) was 0.0433 (inactive). The “cell viability (log2)” value by setting is: (2.8 µM, library screen: screen3, EWS-FLI1 expression: high (no doxycycline)) 0.0246 (inactive); (2.8 µM, library screen: screen3, EWS-FLI1 expression: low (doxycycline-induced shRNA knockdown)) 0.0244 (inactive); (8.3 µM, library screen: screen3, EWS-FLI1 expression: high (no doxycycline)) 0.0572 (inactive); (8.3 µM, library screen: screen3, EWS-FLI1 expression: low (doxycycline-induced shRNA knockdown)) 0.0352 (inactive); (25 µM, library screen: screen3, EWS-FLI1 expression: high (no doxycycline)) 0.0828 (inactive); (25 µM, library screen: screen3, EWS-FLI1 expression: low (doxycycline-induced shRNA knockdown)) 0.0617 (inactive).

Regarding `O=S(=O)(c1cccc2c(I)cccc12)N1CCCNCC1`, the “cell viability (log2)” value was 0.188 (inactive) under setting [1]; -0.167 (inactive) under setting [2]; 0.201 (inactive) under setting [3]; -0.255 (inactive) under setting [4]; 0.178 (inactive) under setting [9]; 0.133 (inactive) under setting [10]. Also, the “cell viability (log2)” value under setting [5] was -0.248 (active); the “cell viability (log2)” value under setting [6] is -0.111 (inactive); the “cell viability (log2)” value under setting [11] was 0.0746 (inactive); the “cell viability (log2)” value under setting [12] is 0.0593 (inactive); the “cell viability (log2)” value under setting [7] was -0.335 (active); the “cell viability (log2)” value under setting [8] is -0.197 (active).

Regarding `O=S(=O)(c1cccc2cnccc12)N1CCNCC1`, the “cell viability (log2)” value reads like this: under setting [9], 0.166 (inactive); under setting [10], 0.045 (inactive); under setting [11], 0.145 (inactive); under setting [12], 0.0254 (inactive).

Take `CC(C)CCC[C@@H](C)[C@H]1CC[C@H]2[C@@H]3CC[C@H]4C[C@H](O)CC[C@]4(C)[C@H]3CC[C@]12C`: the “cell viability (log2)” value under setting [3] is 0.14 (inactive), the “cell viability (log2)” value under setting [4] is 0.0986 (inactive), the “cell viability (log2)” value under setting [5] was 0.118 (inactive) and the “cell viability (log2)” value under setting [6] was 0.0759 (inactive).

Regarding `O=C(O)/C=C1/CCCc2ccccc2C1O` (stereo unspecified), the “cell viability (log2)” value runs as follows: under setting [3], 0.0671 (inactive); under setting [4], 0.163 (inactive); under setting [9], 0.165 (inactive); under setting [10], 0.0537 (inactive); under setting [5], 0.139 (inactive); under setting [6], 0.187 (inactive). The “cell viability (log2)” value is, setting by setting: under setting [11], 0.071 (inactive); under setting [12], 0.0654 (inactive).

Turning to `CC(=O)O[C@@H]1CC2C(C)(C)[C@H](O)C=C[C@]2(C)C2CC[C@@]3(C)[C@H](c4ccoc4)OC(=O)C4OC43[C@@]21C` (stereo partly specified), the “cell viability (log2)” value under setting [3] was 0.000168 (inactive), the “cell viability (log2)” value under setting [4] was 0.0262 (inactive), the “cell viability (log2)” value under setting [5] is 0.0677 (inactive) and the “cell viability (log2)” value under setting [6] was 0.0357 (inactive).

With `Cc1c(C(=O)O)c(O)cc2c1C(=O)c1c(O)c([C@@H]3O[C@H](CO)[C@@H](O)[C@H](O)[C@H]3O)c(O)c(O)c1C2=O`, the “cell viability (log2)” value runs as follows: under setting [3], 0.057 (inactive); under setting [4], 0.112 (inactive); under setting [5], 0.0928 (inactive); under setting [6], 0.184 (inactive).

`Cc1ccc2nc(NC3=NC(CC(=O)O)C(=O)N3)nc(C)c2c1` (stereo unspecified): the “cell viability (log2)” value was 0.016 (inactive) under setting [3], -0.0194 (inactive) under setting [4], 0.0679 (inactive) under setting [5] and -0.193 (inactive) under setting [6].

With `CCOc1cccc(=O)c2c(C)[nH]c(C)c12`, the “cell viability (log2)” value is 0.0528 (inactive) under setting [3], 0.134 (inactive) under setting [4], 0.0744 (inactive) under setting [5] and 0.088 (inactive) under setting [6].

For `CC1=C2C(O)C(=O)OC3CC4C(C)(C)C(=O)CCC4(C)C(CC1)C23C` (stereo unspecified), the “cell viability (log2)” value reads like this: under setting [3], 0.149 (inactive); under setting [4], 0.0333 (inactive); under setting [5], 0.0817 (inactive); under setting [6], 0.166 (inactive).

As for `CO/N=C(\C(=O)N[C@@H]1C(=O)N2C(C(=O)O)=C(CSc3nc(=O)c(=O)[nH]n3C)CS[C@H]12)c1csc(N)n1`, the “cell viability (log2)” value reads like this: under setting [3], 0.112 (inactive); under setting [4], 0.0388 (inactive); under setting [9], 0.21 (inactive); under setting [10], 0.115 (inactive); under setting [5], 0.082 (inactive); under setting [6], 0.12 (inactive). The “cell viability (log2)” value under setting [11] was 0.149 (inactive) and the “cell viability (log2)” value under setting [12] is 0.12 (inactive).

`CC(=O)Oc1c(Cl)c(C)c2c(c1Cl)OC(=O)c1c(C)c(Cl)c(OC(C)=O)c(Cl)c1O2`: the “cell viability (log2)” value is 0.0776 (inactive) under setting [3], 0.0649 (inactive) under setting [4], 0.0636 (inactive) under setting [5] and -0.0345 (inactive) under setting [6].

On to `COc1c2c(cc3occ(-c4ccc5c(c4)OCO5)c(=O)c13)OC(C)(C)C=C2`, for which the “cell viability (log2)” value under setting [3] was -0.144 (active), the “cell viability (log2)” value under setting [4] is 0.05 (inactive), the “cell viability (log2)” value under setting [5] is 0.0889 (inactive) and the “cell viability (log2)” value under setting [6] is 0.0736 (inactive).

Consider `O=c1c(-c2ccc3c(c2)OCO3)coc2cc(O)ccc12`, for which the “cell viability (log2)” value is 0.113 (inactive) under setting [3], 0.0865 (inactive) under setting [4], 0.149 (inactive) under setting [5] and -2.91 (inactive) under setting [6].

Turning to `COc1cc2c(cc1-c1coc3c4c(ccc3c1=O)OC(C)(C)C=C4)OCO2`, the “cell viability (log2)” value was 0.0979 (inactive) under setting [3], 0.0365 (inactive) under setting [4], 0.112 (inactive) under setting [5] and 0.0354 (inactive) under setting [6].

Regarding `CC1(C)C=Cc2c(cc3occ(-c4ccc5c(c4)OCO5)c(=O)c3c2O)O1`, the “cell viability (log2)” value is, setting by setting: under setting [3], -0.098 (active); under setting [4], 0.0822 (inactive); under setting [5], 0.0137 (inactive); under setting [6], 0.0314 (inactive).

For the compound `CC(C)=CCc1c2c(c3occ(-c4ccc(O)c(O)c4)c(=O)c3c1O)C=CC(C)(C)O2`, the “cell viability (log2)” value was 0.131 (inactive) under setting [3], 0.0868 (inactive) under setting [4], 0.0962 (inactive) under setting [5] and 0.19 (inactive) under setting [6].

As for `COc1c(-c2coc3cc4c(cc3c2=O)CC(O)C(C)(C)O4)ccc2c1C=CC(C)(C)O2` (stereo unspecified), the “cell viability (log2)” value under setting [3] is 0.0473 (inactive), the “cell viability (log2)” value under setting [4] was 0.0244 (inactive), the “cell viability (log2)” value under setting [5] is 3e-05 (inactive) and the “cell viability (log2)” value under setting [6] was 0.094 (inactive).
